Screens (PubChem)
ST2 inh: inhibitors of human ST2 (IL1RL1) binding to IL-33, primary screen, biochemical, AlphaLISA. AlphaLISA ST2-Fc/biotin-IL-33 interaction, 1 h. Interleukin-1 receptor-like 1 (Homo sapiens), Q01638. inhibition, % for hits at 17 µM. 78,000 compounds, 2.3% hits; in the data active means inhibition above about 30%
Target sequence (Q01638 whole entry, looked up): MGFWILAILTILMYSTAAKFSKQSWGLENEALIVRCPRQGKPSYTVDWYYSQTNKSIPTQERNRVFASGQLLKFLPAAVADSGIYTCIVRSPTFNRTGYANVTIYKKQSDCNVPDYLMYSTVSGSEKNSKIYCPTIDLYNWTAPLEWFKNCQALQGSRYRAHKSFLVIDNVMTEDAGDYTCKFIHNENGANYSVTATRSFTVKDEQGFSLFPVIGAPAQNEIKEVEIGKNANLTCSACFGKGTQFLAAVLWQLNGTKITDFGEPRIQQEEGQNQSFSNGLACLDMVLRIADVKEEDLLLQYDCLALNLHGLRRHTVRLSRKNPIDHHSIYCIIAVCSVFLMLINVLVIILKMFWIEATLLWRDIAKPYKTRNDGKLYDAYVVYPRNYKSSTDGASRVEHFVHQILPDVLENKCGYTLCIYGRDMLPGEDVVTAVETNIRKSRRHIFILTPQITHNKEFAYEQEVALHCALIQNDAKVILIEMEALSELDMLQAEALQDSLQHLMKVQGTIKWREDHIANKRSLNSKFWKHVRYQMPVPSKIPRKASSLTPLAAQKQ
* marks the source's active call; other numbers are inactive results; i = inactive. The sample as a whole holds a higher share of hits than the screen did.

SMILES	ST2 inh
Oc1cccc(CN2CCN(c3ccc(F)cc3)CC2)c1	i
O=C(Nc1ccc(=O)n2c1[C@@H]1C[C@@H](CN(S(=O)(=O)c3ccccc3)C1)C2)C1CCCCC1	i
Cc1ccnc(-n2c(C)nc3ccccc3c2=O)c1	i
CCCS(=O)(=O)N1CCC(C(=O)N2CCC3(CC2)OCCO3)CC1	i
CCN1CCN(Cc2ccc([N+](=O)[O-])cc2)CC1	i
COc1ccccc1NC(=O)N1C[C@@H]2C[C@H](C1)c1c(-c3ccccc3F)ccc(=O)n1C2	i
COc1cccc(N2CCN(Cc3ccccc3OC)CC2)c1	i
O=[N+]([O-])c1ccc(NCc2ccccc2)c2ncccc12	51%*
COc1ccc(-n2c(/C=C\c3ccccc3F)nc3ccccc3c2=O)c(OC)c1	30%*
Cc1ccccc1N1CCN(Cc2ccccc2)CC1	i
COc1cc(/C=C/c2nc3ccccc3c(=O)n2-c2ccccc2OC)ccc1O	i
COc1ccc(CN2CCN(C)CC2)c(OC)c1OC	i
NC(=NCCC[C@H](N)C(=O)O)N[N+](=O)[O-]	i
OCc1csc(-c2cccc3c2CCNC3)n1	i
O=C(O)CSCC(=O)N1C[C@@H]2C[C@H](C1)c1ccc(-c3cccc(C(F)(F)F)c3)c(=O)n1C2	i
Cn1cc(C=C2C(=O)NC(=O)NC2=O)c2ccccc21	35%*
Fc1ccc(CN2CCN(Cc3ccccc3)CC2)cc1	i
C#CCOc1c(I)cc(/C=C/[N+](=O)[O-])cc1OC	i
Cc1ccccc1N1CCN(Cc2ccc(Br)cc2)CC1	i
Cn1nc(-c2ccccc2)cc1[C@H]1CN2CC[C@H]1C[C@@H]2CNC(=S)Nc1ccc(Cl)cc1	i
CN(C)c1ccc(N2CCNCC2)c([N+](=O)[O-])c1	i
Cc1ccccc1N1CCN(Cc2ccc(O)cc2)CC1	i
CCOC(=O)c1c(C)n(C(C)C)c2ccc(OC)cc12	i
CCN1CCN(Cc2ccc(OC)c(C)c2C)CC1	i
CC(=O)c1ccc(N2CCN(Cc3cccc(Br)c3)CC2)cc1	i
SMILES	ST2 inh
O=c1ccc(-c2ccc(Cl)cc2)c2n1C[C@H]1C[C@@H]2CN(S(=O)(=O)c2ccccc2)C1	i
O=S(=O)(NC[C@H]1C[C@@H]2CCN1C[C@@H]2CN1CCN(c2ccccn2)CC1)c1ccccc1	i
C#CCN(C)C[C@H]1CN2CC[C@H]1C[C@@H]2CNC(=S)NCCN1CCOCC1	i
CC(Nc1ccc([N+](=O)[O-])c2cccnc12)c1ccc(Br)cc1 (stereo not given)	40%*
CN1CCCC(C(O)(c2ccccc2)c2ccccc2)C1 (stereo not given)	i
CN1C2CCC1CC(NCCc1ccccc1)C2 (stereo not given)	i
COc1cc(C)c(CN2CCN(c3ccc(F)cc3)CC2)cc1C	i
O=[N+]([O-])c1ccc(N2CCCCC2)c2ncccc12	62%*
Clc1cccc(N2CCN(Cc3ccccc3Cl)CC2)c1	i
CCOc1ccccc1N1CCN(Cc2ccc(OC)cc2)CC1	i
COc1ccccc1N1CCN(C[C@H]2CN3CC[C@H]2C[C@@H]3CNC(=O)Nc2ccsc2)CC1	i
O=[N+]([O-])c1ccc(CN2CCN(Cc3ccccc3)CC2)cc1	i
Cc1ccccc1N1CCN(Cc2ccc(N(C)C)cc2)CC1	45%*
Cc1noc(C)c1CNC(C)Cn1cncn1 (stereo not given)	i
O=C(Nc1nccs1)[C@H]1CN2CCC1C[C@@H]2Cn1cc(CO)nn1 (stereo not given in full)	i
CCCS(=O)(=O)Nc1ccc2n(c1=O)C[C@H]1C[C@@H]2CN(C(=O)Nc2ccc(OC)cc2)C1	i
CC(C)NC(=O)[C@H]1CN2CC[C@H]1C[C@@H]2Cn1cc(C2(O)CCCC2)nn1	i
CC(=O)Nc1ccc(-c2ccc(=O)n3c2[C@@H]2C[C@@H](CN(C(=O)c4ccccc4)C2)C3)cc1	i
Fc1ccc(CN2CCN(c3cccc(Cl)c3)CC2)cc1	i
C=C[C@H]1CN2CC[C@H]1C[C@@H]2CNS(=O)(=O)c1ccccc1	i
O=c1c2ccccc2nc(/C=C/c2ccc(F)cc2)n1-c1ccccc1	i
COc1ccc(N2CCN(Cc3cccc(Cl)c3Cl)CC2)cc1	32%*
COC(=O)c1cccc(NC(=S)NC[C@H]2C[C@@H]3CCN2C[C@@H]3c2cc(C3CCCCC3)nn2C)c1	i
Cc1cc(N2CCNCC2)c2ccccc2n1	i
COc1ccc(OC)c(CN2CCN(c3ccc(Cl)cc3)CC2)c1	34%*
SMILES	ST2 inh
CCOc1ccc(CN2CCN(c3ccccc3C)CC2)cc1	i
COc1cc2c(cc1O)C1(C)CCC(O)C(C)(C)C1CC2=O (stereo not given)	37%*
N#Cc1c(Cl)c(Cl)nc(N2CCCNCC2)c1Cl	43%*
O=[N+]([O-])c1ccc(N2CCN(Cc3ccc(Br)cc3)CC2)cc1	i
COc1ccc(N2CCN(Cc3ccc(Cl)c(Cl)c3)CC2)cc1	35%*
COc1ccc(Br)cc1CN1CCN(c2ccccc2C)CC1	i
O=[N+]([O-])c1ccc(NCCCN2CCOCC2)c2cccnc12	i
Cc1ccc(N2CCN(Cc3c(F)cccc3Cl)CC2)cc1	36%*
Cc1ccc(N2CCC3(CCCNC3)C2)nn1 (stereo not given)	i
O=c1cccc2n1C[C@H]1C[C@@H]2CN(C[C@H]2CN3CC[C@H]2C[C@@H]3CNC(=S)NCc2ccco2)C1	i
COc1cc(CN2CCN(c3cccc(C)c3C)CC2)ccc1O	i
CN1C(=O)C(=Cc2cn(C)c3ccccc23)C(=O)N(C)C1=O	i
CC(C)c1nnsc1CN1CCC2(CC1)C(=O)Nc1ccccc12	i
CCN1C(=O)NC(=O)/C(=C\c2cn(CC(=O)N3CCCC3)c3ccccc23)C1=O	i
Cc1cccc(CN2CCN(c3ccccc3Cl)CC2)c1	i
CCOc1ccc(CN2CCN(c3ccccc3OC)CC2)cc1	i
CC12CC3CC(N)(C1)C[C@@](C)(C3)C2	i
CSCC(=O)N1C[C@@H]2C[C@H](C1)c1c(-c3ccc(NC(C)=O)cc3)ccc(=O)n1C2	i
